In PubChem BioAssay (EPA / NIEHS):
“And” between values parts separate entries of the source, which are not always exact repeats. Identical values can stand only once. More than one record can exist for a structure, and the calls need not agree. The source made the active and inactive calls. The calls were made as follows: active = hit-call score of the fitted dose curve at least 0.9, where 1 is the maximum; inactive = score below 0.9.

Test: APR_HepG2_CellCycleArrest_24hr: Apredica 24-hour HepG2 Assay for Cell Cycle Arrest (AID 2282905);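 also: cell cycle arrest scored as ratio of 2N to 4N nuclear DNA content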
Details: imaging, actives raise or lower the signal
Procedure: APR_HepG2_24hr is a cell-based, multiplexed-readout assay that uses HepG2, a human liver cell line, with measurements taken at 24 hours after chemical dosing in a 384-well plate.APR_HepG2_CellCycleArrest_24hr is one of 10 assay component(s) measured or calculated from the APR_HepG2_24hr assay. It is designed to make measurements of cell phenotype, a form of morphology reporter, as detected with fluorescence intensity signals by HCS Fluorescent Imaging technology.Data from the assay component APR_HepG2_CellCycleArrest_24hr was analyzed into 1 assay endpoint. This assay endpoint, APR_HepG2_CellCycleArrest_24hr, was analyzed with bidirectional fitting relative to DMSO as the negative control and baseline of activity. Using a type of morphology reporter, measures of all nuclear dna for gain or loss-of-signal activity can be used to understand the signaling at the pathway-level as they relate to the gene . Furthermore, this assay endpoint can be referred to as a primary readout, because this assay has produced multiple assay endpoints where this one serves a signaling function. To generalize the intended target to other relatable targets, this assay endpoint is annotated to the cell cycle intended target family, where the subfamily is arrest.
Cells were treated with dimethyl sulfoxide (DMSO) as a solvent control at a final concentration of 0.5% v/v or with compounds in DMSO with a resulting final DMSO concentration of 0.5% v/v. Compound treatment was done at concentrations of 0.39, 0.78, 1.56, 3.12, 6.24, 12.5, 25, 50, 100, and 200 uM in duplicate on each plate. Cells were treated with compounds for 1, 24, or 72 hr. Carbonyl […] m-chloro-phenylhydrazone (CCCP) and taxol were used as positive controls for mitochondrial function and cytoskeletal stability, respectively; DMSO served as the negative control for this experiment. Cells were fixed by the direct addition of 50 uL formaldehyde in Hank's Balanced Salt Solution (HBSS) to a final concentration of 3.7%. After incubation in the fixation medium for 30 min at room temperature (293-298 K), cells were rinsed twice with HBSS and treated with cell permeabilization buffer (16 uL of 0.5% Triton X-100) for 10 min at room temperature (293-298 K) before labeling. For mitochondrial membrane potential and mitochondrial measurements, pre-fixed cells were incubated with 50 uL of MitoTracker Red CMXRos (Invitrogen) at a concentration of 250 nM for 30 min before fixation. In the remaining cases, post-fixed cells were labeled by incubation with a multiplexed mixture of primary antibodies in HBSS for 60 min at room temperature (293-298 K) to detect immunoreactivity of c-Jun (1:500), phospho-histone H3 (1:100), phospho-histone H2A.x (1:200), p53 (1:400), alpha-tubulin (1:200) and Hoechst 33342 (2 ug/mL). Cells were labeled for multiplexed imaging on two separate plates: a) Hoechst 33342, MitoTracker Red, phospho-histone H3, and alpha-tubulin, and b) Hoechst 33342, phospho-histone H2A.x, and c-Jun. A final rinse with HBSS (50 uL) was performed before analysis. The primary and secondary antibodies for the proteins were phospho-histone H3 (rabbit anti-phospho-histone H3 and FITC-donkey anti-rabbit IgG), phospho-histone H2A.x (mouse anti-phospho-histone H2A.x and FITC-donkey anti-mouse IgG), c-Jun (rabbit anti-phospho-c-Jun and Cy3-donkey anti-rabbit IgG), p53 (sheep anti-p53 and Cy5-donkey anti-sheep IgG), alpha-tubulin (mouse anti-alpha-tubulin and Cy5-donkey anti-mouse IgG). These antibodies are available as the CellCiphr HepG2 assay kit (Millipore).Digital images of each well were captured using a Cellomics ArrayScan VTI (Thermo Scientific Cellomics) (0.8 NA objective, 0.63x optical coupler, and XF-93 filter set) at 20x magnification. The images were acquired using the autofocus feature of the ArrayScan instrument, which entails the following steps. First, the camera focuses on channel 1 (Hoechst 33342), where nuclei are identified. Second, a Z offset of 1 um is used for capturing mitochondria (MitoTracker Red). […]

Row | SMILES | outcome | AC50
1 | CCCCOCCOCCOCc1cc2c(cc1CCC)OCO2 | inactive | –
2 | CCCCC(CC)CN1C(=O)C2C3C=CC(C3)C2C1=O (stereo not given) | inactive | –
3 | COC(=O)c1c(Cl)nn(C)c1S(=O)(=O)NC(=O)Nc1nc(OC)cc(OC)n1 | inactive | –
4 | Cc1nn(C)c(Oc2ccccc2)c1C=NOCc1ccc(C(=O)OC(C)(C)C)cc1 | – | 29.9 µM (active)
5 | O=C(c1ccccc1)C1CCCCC1 | inactive | –
6 | CCOC(=O)C(C)Oc1ccc(Oc2cnc3cc(Cl)ccc3n2)cc1 (stereo not given) | inactive | –
7 | CCNc1nc(N)nc(Cl)n1 | inactive | –
8 | CCCOC(=O)c1ccc(C(=O)OCCC)nc1 | inactive | –
9 | C#C[C@]1(O)CC[C@H]2[C@@H]3CCC4=CC(=O)CC[C@@H]4[C@H]3CC[C@@]21CC | inactive | –
10 | N#CSCSc1nc2ccccc2s1 | – | 29.6 µM (active)
11 | c1ccc2[nH]c(-c3cscn3)nc2c1 | inactive | –
12 | COCCO | inactive | –
13 | CCOC(=O)NCCOc1ccc(Oc2ccccc2)cc1 | inactive | –
14 | CCC(O)=C1C(=O)CC(C(=O)O)CC1=O (stereo not given) | inactive | –
15 | CCOC(=O)C(C)Oc1ccc(Oc2nc3ccc(Cl)cc3o2)cc1 (stereo not given) | inactive | –
16 | COC(=O)CSc1cc(N=c2sc(=O)n3n2CCCC3)c(F)cc1Cl | inactive | –
17 | O=C(Nc1ccc([N+](=O)[O-])cc1Cl)c1cc(Cl)ccc1O | – | 0.0918 µM (active)
18 | S=C(S)NCCNC(=S)S.[Mn+2].[S-]C([S-])=NCCN=C([S-])[S-].[Zn+2] | inactive | 50.8 µM (active) and 53.7 µM (active)
19 | COC(=O)c1ccccc1C(=O)O | inactive | –
20 | CN(C)C(=O)Nc1ccc(Cl)c(Cl)c1 | inactive | –

Row | SMILES | outcome | AC50
21 | CC(=O)[C@H]1CC[C@H]2[C@@H]3CCC4=CC(=O)CC[C@]4(C)[C@H]3CC[C@]12C | – | 169 µM (active)
22 | S=C([S-])NCCNC(=S)[S-].[Mn+2] | inactive | –
23 | CCCN(CCC)c1c([N+](=O)[O-])cc(C(F)(F)F)c(N)c1[N+](=O)[O-] | inactive | –
24 | CCOC(=O)c1ccc(O)cc1 | inactive | –
25 | c1ccc(Nc2ccccc2)cc1 | inactive | –
26 | CC(C)(C)[C@@H](O)[C@@H](Cc1ccc(Cl)cc1)n1cncn1 | inactive | –
27 | OB(O)O | inactive | –
28 | O=C(O)c1ccccc1 | inactive | –
29 | CSC(=O)c1cccc2nnsc12 | inactive | –
30 | C=CCOC(Cn1ccnc1)c1ccc(Cl)cc1Cl (stereo not given) | inactive | –
31 | CCOC(=O)[C@H](C)Oc1ccc(Oc2nc3ccc(Cl)cc3o2)cc1 | inactive | –
32 | CCCOC(=O)NCCCN(C)C | inactive | –
33 | CC1(C)C(C=C(Cl)Cl)C1C(=O)OCc1cccc(Oc2ccccc2)c1 (stereo not given) | inactive | –
34 | CC(C)CCCCCCc1ccc(O)cc1 | – | 96.8 µM (active)
35 | CCN(CC)C(=O)c1cccc(C)c1 | inactive | –
36 | CC(C)(c1ccc(O)cc1)c1ccc(O)cc1 | inactive | –
37 | O=C(O)C1(C(=O)Nc2ccc(Cl)cc2Cl)CC1 | inactive | –
38 | COC(=O)c1cccc(C)c1S(=O)(=O)NC(=O)Nc1nc(OCC(F)(F)F)nc(N(C)C)n1 | inactive | –
39 | COc1c(Cl)ccc(Cl)c1C(=O)O | inactive | –
